About 2,000 (0.91%) of roughly 220,000 compounds were called active. Not shown: some 2% with an inconclusive outcome. The list is a sample of the results. Measured potencies and affinities stand elsewhere. Values without a mark were called inactive. Cut-off read from the data, not from the text of the source: inconclusive = inhibition above about 80% without an active follow-up result; inactive = below that; test concentration not stated here.
Test: M. tuberculosis H37Rv growth inhibitors, H37Rv strain (AID 1626);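 note: bacteria incubated seven days before Alamar blue readout; 0% = bacteria only wells and 100% = bacteria with antibiotic wells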
Settings: hits give high values, concentration not given here

| Structure (SMILES) | inhibition [%] |
| --- | --- |
| c1ccc2c(c1)N1CCN=C1N2CCN1CCCCC1 | -2.04 |
| c1ccc2c(c1)N1CCCN=C1N2CCN1CCCCC1 | 1.49 |
| O=C(Nc1ccc2c(c1)OCO2)C1CCN(C(=O)c2cccs2)CC1 | 0.36 |
| O=c1oc(-c2ccccc2)nc2c1cnn2-c1ccccc1 | 19.8 |
| O=c1oc(-c2cccc(Cl)c2)nc2c1cnn2-c1ccccc1 | 22.1 |
| N#C/C(=C\c1ccc(Cl)c([N+](=O)[O-])c1)c1ccccn1 | 6.45 |
| CCOC(=O)c1c(NC(=O)CNCC(O)CO)sc(C)c1C (stereo not given) | 4.88 |
| O=C(Cn1cnc([N+](=O)[O-])n1)NC1CC1 | -0.97 |
| Nc1nc(Cl)cc(Sc2ccc3ccccc3c2)n1 | 8.65 |
| Nc1nc(Cl)cc(Sc2ccc(F)cc2)n1 | 4.27 |
| Cc1cc(NC(=O)CSc2nc(N)c(NC(=O)c3ccccc3)c(=O)[nH]2)no1 | -1.25 |
| CCOC(=O)N1CCN(C/C(C)=C/c2ccccc2)CC1 | -4.4 |
| CCOC(=O)N1CCN(S(=O)(=O)/C=C/c2ccccc2)CC1 | -17.8 |
| CC(C)(C)NS(=O)(=O)c1ccc(CCC(=O)Nc2ccc3c(c2)OCCO3)cc1 | -4.02 |
| COc1ccccc1S(=O)Cc1ccc(C(=O)O)o1 (stereo not given) | -6.58 |
| CN(C)[C@@H]1C(=O)C(C(N)=O)=C(O)[C@@]2(O)C(=O)C3=C(O)c4c(O)cccc4[C@@](C)(O)[C@H]3C[C@@H]12 | -3.76 |
| CN(C)[C@@H]1C(=O)C(C(N)=O)=C(O)[C@@]2(O)C(=O)C3=C(O)c4c(O)cccc4[C@@](C)(O)[C@H]3[C@H](O)[C@@H]12 | 11.9 |
| C=C1c2cccc(O)c2C(O)=C2C(=O)[C@]3(O)C(O)=C(C(N)=O)C(=O)[C@@H](N(C)C)[C@@H]3[C@@H](O)[C@H]12 | 1.79 |
| C[C@H]1c2cccc(O)c2C(O)=C2C(=O)[C@]3(O)C(O)=C(C(N)=O)C(=O)[C@@H](N(C)C)[C@@H]3[C@@H](O)[C@@H]21 | 63.7 |
| CCN(CC)c1nc2ccccc2[nH]c1=O | -5.3 |
| COc1ccc(C(=O)N/N=C/c2sc(=O)n(Cc3cccc(C(=O)O)c3)c2Cl)cc1 | -6.32 |
| O=C(NCc1cccc(Br)c1)C1CC(c2ccc(C(F)(F)F)cc2)=NO1 (stereo not given) | 18.7 |
| O=C(O)c1cccc(N2C(=O)/C(=C/c3ccc([N+](=O)[O-])cc3)C=C2c2ccccc2)c1 | 1.03 |

| Structure (SMILES) | inhibition [%] |
| --- | --- |
| O=C1/C(=C/c2ccc([N+](=O)[O-])cc2)C=C(c2ccccc2)N1c1ccccc1 | -2.05 |
| COCCCNC(=O)c1ccc(CS(=O)(=O)c2ccc(Br)cc2)o1 | -8.42 |
| Cc1nc(CNC(=O)CC2C(=O)NCCN2Cc2cccc(Oc3ccccc3)c2)cs1 (stereo not given) | -3.5 |
| COc1cc2c(cc1OC)C(C)N(C(C)=O)CC2 (stereo not given) | -6.23 |
| COC(=O)c1sccc1NC(=O)c1sccc1C | 0.49 |
| CCCCOc1ccc(C(=O)Nc2ccc(N3CCN(C)CC3)cc2)cc1 | 16.1 |
| Cc1cc(C)c(NC(=O)c2cn3c4c(c(N5CCN(C)CC5)c(F)cc4c2=O)OCC3C)c(C)c1 (stereo not given) | 9.11 |
| COc1ccc(CCC(=O)Nc2cccc(Cl)c2)cc1 | 10.2 |
| Cc1nc2c(C)cccc2cc1C(=O)N/N=C/c1ccc(C(=O)O)cc1 | -1.57 |
| COC(=O)c1cccc(NC(=O)/C=C/c2ccc([N+](=O)[O-])cc2)c1 | 3.4 |
| COC(=O)c1cccc(NC(=O)/C=C/c2cccc([N+](=O)[O-])c2)c1 | -2.96 |
| Cc1ccc(NC(C)C(=O)N/N=C/c2ccc([N+](=O)[O-])s2)cc1 (stereo not given) | 75 |
| Cc1ccc(NC(=O)/C=C/c2cccs2)c([N+](=O)[O-])c1 | -6.44 |
| O=C(/C=C/c1cccs1)Nc1ccc([N+](=O)[O-])cc1 | 4.49 |
| Cc1cc(C)cc(NC(=O)/C=C/c2ccc([N+](=O)[O-])s2)c1 | 15.5 |
| CCCC(c1nnnn1C(C)(C)C)N1CCN(Cc2ccccc2OC)CC1 (stereo not given) | -3.31 |
| CCOC(=O)c1[nH]c(C)c(C(=O)NCc2cccnc2)c1C | -1.85 |
| O=C(NCc1ccccn1)c1ccc(Cl)c(S(=O)(=O)Nc2ccccc2C(=O)NCc2ccccn2)c1 | -4.28 |
| CCN1CCN(C(=O)c2cn(CCOC)c(=O)c3c2c2ccccc2n3C)CC1 | 2.91 |
| O=C(CCC1CCCN(C(=O)c2ccsc2)C1)N1CCN(c2ccccn2)CC1 (stereo not given) | -1.82 |
| COc1cccc(OC)c1C(=O)NC(=S)Nc1ccc2c(c1)OCCO2 | 7.64 |
| COC(=O)N/N=C/c1ccccc1 | 3.14 |
| CC(C)(C)OC(=O)N1CCN(C(=O)Nc2ccc3c(c2)OCCO3)CC1 | 3.99 |

| Structure (SMILES) | inhibition [%] |
| --- | --- |
| CC(=O)NC(CCS(C)(=O)=O)C(=O)Nc1cc(Cl)ccc1Cl (stereo not given) | 4.83 |
| COc1ccccc1NC(=O)CN1C(=O)NC(CC(C)C)C1=O (stereo not given) | -11.7 |
| CCc1nnc(NS(=O)(=O)c2ccc(N=Cc3c(C)[nH]n(-c4ccc(Cl)cc4)c3=O)cc2)s1 | 12.1 |
| Cc1ccc(-n2[nH]c(C)c(C=Nc3ccc(S(=O)(=O)Nc4nccs4)cc3)c2=O)c(C)c1 | 45.6 |
| COc1ccc(NC(=O)CN(Cc2ccccc2)Cc2ccccc2)cc1S(N)(=O)=O | 4.02 |
| Cc1ccc(Nc2nc(-c3ccncc3)nc3ccccc23)cc1 | -4.95 |
| CN(Cc1ccccc1)c1nc(-c2ccc([N+](=O)[O-])cc2)nc2ccccc12 | 0.45 |
| O=[N+]([O-])c1ccc(-c2nc(NCc3ccccc3)c3ccccc3n2)cc1 | -2.12 |
| Cc1ccc(-c2nc(Cl)nc3ccccc23)cc1 | -2.37 |
| CC1(C(=O)N2CCN(c3ccccc3)CC2)CC1(Cl)Cl (stereo not given) | 0.45 |
| COCCCNC(=O)CSc1nc2sc(C(=O)OC)c(C)c2c(=O)n1N | 7.98 |
| CN(C)C(=O)Cn1c(SCC(=O)N2CCCc3ccccc32)nc2ccccc21 | -5.91 |
| Cc1ccc(OCc2nc3c4c(ncn3n2)-c2ccccc2CC42CCCC2)cc1 | -1.61 |
| COc1ccc2c(c1)CCC/C2=N/OC(=O)c1ccccc1OC | 10.5 |
| CCCSc1nc2c(=O)[nH][nH]c(=O)c2n1Cc1ccccc1 | -2.99 |
| O=C(Nc1ccccc1-c1nnc(SCc2ccccc2)o1)c1ccccc1 | 8.97 |
| CCOC(=O)N1CCN(C(=O)CSc2nnc(-c3cc(OC)ccc3OC)o2)CC1 | 17.1 |
| O=C(CSc1nnc(-c2ccccc2NC(=O)c2ccccc2)o1)OC1CCCCC1 | 61.5 |
| COc1ccc(-c2nnc(SCC(=O)N3CCCCC3)o2)c(OC)c1 | 3.89 |
| COC(=O)CSc1nnc(-c2ccccc2OC)o1 | 1.84 |
| CCOC(=O)CSc1nnc(-c2ccccc2OC)o1 | 10.6 |
| C#CCNC(=O)C1=C[C@@H](C)[C@H](CCCO)[C@@H](OCC)O1 | -2.73 |
| O=C(CCn1[nH]c(=O)c2ccccc2c1=O)NCCO | -2.07 |

| Structure (SMILES) | inhibition [%] |
| --- | --- |
| COc1cccc(-c2nc(-c3ccc(NC(=O)c4ccncc4)cc3)no2)c1 | 7.98 |
| CC1(C)OC(=O)C(=NNc2ccc(Br)cc2)C(=O)O1 | 76.6 |
| O=C1c2ccccc2C(=O)N1CCCCN(C(=O)c1ccc([N+](=O)[O-])cc1)c1ccc(Cl)cc1 | -7.62 |
| O=C1c2ccccc2C(=O)N1CCCCN(C(=O)c1cccc([N+](=O)[O-])c1)c1ccc(Cl)cc1 | -4.65 |
| CCOC(=O)C1(CCOc2ccccc2)CCN(Cc2ccc3c(c2)OCCO3)CC1 | -3.31 |
| O=c1[nH]c(=O)n(CCOc2ccc(Cl)cc2)cc1Br | -3.97 |
| COCCNC(=S)N1CCC(c2nc(-c3ccc(F)cc3)no2)CC1 | -1.41 |
| CC1=Nc2ccccc2/C1=C/c1sc(=S)n(-c2cccc(C(=O)O)c2)c1O | 4.52 |
| CC1=Nc2ccccc2/C1=C/c1sc(=O)n(CC(=O)N2CCCC2)c1O | -8.48 |
| CC(C)CN(CCC(=O)O)CC(C)C | -0.69 |
| CCOC(=O)c1cnc(-n2nc(C)cc2C)nc1Oc1ccccc1F | -2.19 |
| CCOC(=O)c1cnc(-n2nc(C)cc2C)nc1NCCO | 4.03 |
| CCOC(=O)c1cnc(-n2nc(C)cc2C)nc1Nc1ccccc1OC | 25.4 |
| CCOC(=O)c1cnc(-n2nc(C)cc2C)nc1N1CC(C)OC(C)C1 (stereo not given) | -1.14 |
| CCOC(=O)c1ccc(NCc2ccc3c(c2)OCO3)cc1 | 7.94 |
| CCOC(=O)c1cnc(-n2cc(C)cn2)nc1NCc1ccc2c(c1)OCO2 | 59.5 |
| O=C(Cn1c(=O)n(-c2ccccc2)c(=O)c2oc3ccccc3c21)Nc1ccccc1 | -0.16 |
| O=C1CC(=O)CC(c2ccccc2Cl)C1 | -8.51 |
| CCO[C@H]1OC(C(=O)O)=C[C@@H](C(C)(C)C)[C@@H]1CCCO | -7.81 |
| NS(=O)(=O)c1ccc(C(=O)Nc2ccc(-c3nc4cccnc4s3)cc2)cc1 | 9.76 |
| Cc1cc(C)c2c3c(cn2n1)c(=O)n(C)c(=O)n3C | 4.42 |

Source: PubChem BioAssay AID1626 (SRMLSC, 2009)
